Measured values taken from PubChem BioAssay (Tox21).
Results filed as inconclusive are left out. A call without a number means that no potency is given here. Unmarked numbers belong to inactive results. Calls of active or inactive are those of the source. The call rests on the fitted dose curve; in most records, active means well fitted cell-killing curve with a large enough effect in the repeat runs; inconclusive means weak or mixed curves, or effect the other way; inactive means flat fitted curve, though single readings scatter.

What was measured:
[1] = cAMP Responsive Elements (CRE) small molecule antagonists, cell-based qHTS assay: qHTS cell viability counter screen (AID 2060913); further: nearly all actives have a fitted effect of over 40% in size
In short: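 CRE-bla HEK293T cells (2,000/well, 18 h) given compound plus NKH477 0.25 uM final for 3 h at 37C; viability counter-screen by CellTiter-Glo luminescence in same wells after 30 min.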

[2] = cAMP Responsive Elements (CRE) small molecule agonists, cell-based qHTS assay: qHTS cell viability counter screen (AID 2060914);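 further: viability read after 3 h of compound exposure; nearly all actives have a fitted effect of over 50% in size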
In short: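 Cytotoxicity counter screen multiplexed with the CRE-bla reporter assay in HEK 293T cells: 3 h compound exposure at 37 °C, followed by CellTiter-Glo luminescence measured in the same wells.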
Potency means the concentration at half of the fitted maximal effect.

| Compound | viability change, negative = cytotoxic [1] | activity change, negative = cytotoxicity [2] | Potency [1] | Potency [2] |
| --- | --- | --- | --- | --- |
| Brc1c2ccccc2c(Br)c2ccccc12 | -0.61% [at 8.39 µM] | -1.97% [at 8.39 µM] |  |  |
| CCCCC(CC)COC(=O)CC#N (configuration not stated) |  |  | inactive | inactive |
| CCOC(=O)CC(=O)OCC |  |  | inactive | inactive |
| C[C@H]1NCc2cc(-c3ccc4c(=O)c(C(=O)O)cn(C5CC5)c4c3OC(F)F)ccc21 | 4.45% [at 18.9 µM] | -2.79% [at 18.9 µM] |  |  |
| CC(C)(C)C(=O)O |  |  | inactive | inactive |
| CCC(C)(C)C(=O)O |  |  | inactive | inactive |
| CCCCCCCCCCC(=O)O |  |  | inactive | inactive |
| COC(=O)CC(=O)C(C)(C)C |  |  | inactive | inactive |
| CCCCC(CC)COC(C)=O (configuration not stated) |  |  | inactive | inactive |
| CC(C)OC(=O)C(C(=O)OC(C)C)=C1SC=CS1 |  |  | inactive | inactive |
| CC(C)=CCC/C(C)=C\C#N |  |  | inactive | inactive |
| CC(=O)OCC(=O)[C@H]1CC[C@H]2[C@@H]3CCC4=CC(=O)CC[C@]4(C)[C@H]3CC[C@]12C |  |  | inactive | inactive |
| CCOC(=O)C1=C(C)NC(C)=C(C(=O)OC)C1c1cccc(Cl)c1Cl (configuration not stated) |  |  | inactive | inactive |
| NCCCCCCNCCCCCCN |  |  | inactive | inactive |
| [O-][N+](=Nc1ccccc1)c1ccccc1 |  |  | inactive | inactive |
| COc1nc(C)nc(NC(=O)NS(=O)(=O)c2ccccc2OCCCl)n1 |  |  | inactive | inactive |
| CC(=O)OCC(=O)NCCCOc1cccc(CN2CCCCC2)c1 |  |  | inactive | inactive |
| CCCC(=O)OCCc1ccccc1 |  |  | inactive | inactive |
| CC(C)CCCCCCOC(=O)c1ccc(C(=O)OCCCCCCC(C)C)c(C(=O)OCCCCCCC(C)C)c1 |  |  | inactive | inactive |
| CC(c1cc(C(C)(C)C)cc(C(C)(C)C)c1O)c1cc(C(C)(C)C)cc(C(C)(C)C)c1O |  |  | inactive | inactive |
| CNC[C@H](O)[C@@H](O)[C@H](O)[C@H](O)CO |  |  | inactive | inactive |
| Cc1ccccc1N=C(N)N=C(N)N |  |  | inactive | inactive |
| CCCCOC(=O)CCCCCCCC(=O)OCCCC |  |  | inactive | inactive |
| COc1ccc2cc([C@H](C)C(=O)O)ccc2c1 |  |  | inactive | inactive |
| CCOC(=O)C(O)c1ccccc1 (configuration not stated) |  |  | inactive | inactive |
| CCC(C(=O)O)c1ccc(N2Cc3ccccc3C2=O)cc1 (configuration not stated) |  |  | inactive | inactive |

| Compound | viability change, negative = cytotoxic [1] | activity change, negative = cytotoxicity [2] | Potency [1] | Potency [2] |
| --- | --- | --- | --- | --- |
| CCCc1nc2c(C)cc(-c3nc4ccccc4n3C)cc2n1Cc1ccc(-c2ccccc2C(=O)O)cc1 |  |  | inactive | inactive |
| CCN(CCC#N)c1ccccc1 |  |  | inactive | inactive |
| CCCCCCCC/C=C\CCCCCCCCOCCO |  |  | 79.4 µM (active) | 63.1 µM (active) |
| COC(=O)c1ccc(O)cc1 |  |  | inactive | inactive |
| COc1ccc(C)cc1 |  |  | inactive | inactive |
| C[C@]12CC[C@H]3[C@@H](CCC4=CC(=O)CC[C@@]43C)[C@@H]1CC[C@@H]2C(=O)CO |  |  | inactive | inactive |
| CCCC(=O)OCC(COC(=O)CCC)OC(=O)CCC |  |  | inactive | inactive |
| CO[C@H]1C=CO[C@@]2(C)Oc3c(C)c(O)c4c(O)c(c(/C=N/N5CCN(C)CC5)c(O)c4c3C2=O)NC(=O)/C(C)=C\C=C[C@H](C)[C@H](O)[C@@H](C)[C@@H](O)[C@@H](C)[C@H](OC(C)=O)[C@@H]1C |  |  | inactive | inactive |
| CC(C)N(C)C |  |  | inactive | inactive |
| Cc1ccc(S(N)(=O)=O)cc1 |  |  | inactive | inactive |
| CCc1cccc(CC)c1N |  |  | inactive | inactive |
| CN(C)c1ccc(C(=N)c2ccc(N(C)C)cc2)cc1 |  |  | inactive | inactive |
| OCCN1CCOCC1 |  |  | inactive | inactive |
| CCCCCCCC/C=C\CCCCCCCC(=O)OC(CO)CO |  |  | inactive | inactive |
| Cc1ccc(N)c(S(=O)(=O)O)c1 |  |  | inactive | inactive |
| CCCCCCCC(=O)N(C)C |  |  | inactive | inactive |
| Cc1c(C)c2c(c(C)c1OC(=O)CCC(=O)OCCO)CC[C@@](C)(CCC[C@H](C)CCC[C@H](C)CCCC(C)C)O2 |  |  | inactive | 26.6 µM (active) |
| CCn1cc(C(=O)O)c(=O)c2cc(F)c(N3CCN(C)CC3)cc21 | 3.1% [at 18.9 µM] | 12% [at 18.9 µM] |  |  |
| CC(O)C1CCCCC1 (configuration not stated) |  |  | inactive | inactive |
| NCc1cccc(CN)c1 |  |  | inactive | inactive |
| CC(=O)Nc1cccc(N)c1 |  |  | inactive | inactive |
| NS(=O)(=O)c1ccccc1OC(F)(F)F |  |  | inactive | inactive |
| CC(C)CCCC(C)CCCC(C)CCCCC(C)CCCC(C)CCCC(C)C (configuration not stated) |  |  | inactive | inactive |
| CCCOC(=O)c1cc(O)c(O)c(O)c1 |  |  | inactive | inactive |
| O=C1OC(=O)c2ccc3c4c(ccc1c24)C(=O)OC3=O |  |  | inactive | inactive |
| C=C(C)C(=O)OCC(O)COc1ccc(C(C)(C)c2ccc(OCC(O)COC(=O)C(=C)C)cc2)cc1 (configuration not stated) |  |  | 61.1 µM (active) | 61.1 µM (active) |

| Compound | viability change, negative = cytotoxic [1] | activity change, negative = cytotoxicity [2] | Potency [1] | Potency [2] |
| --- | --- | --- | --- | --- |
| COc1ccc(C(=O)c2ccc(C)cc2)c(O)c1 |  |  | inactive | inactive |
| O=c1cc(-c2ccccc2)oc2ccccc12 |  |  | inactive | inactive |
| CN=C(NC#N)NCCSCc1csc(N=C(N)N)n1 |  |  | inactive | inactive |
| OCCCc1ccccc1 |  |  | inactive | inactive |
| O=C1CCCC(=O)O1 |  |  | inactive | inactive |
| CCCCCCCCSCc1cc(C)c(O)c(CSCCCCCCCC)c1 |  |  | inactive | inactive |
| CO[C@@]1(NC(=O)CSC[C@@H](N)C(=O)O)C(=O)N2C(C(=O)O)=C(CSc3nnnn3C)CS[C@@H]21 |  |  | inactive | inactive |
| CC(C)=CCCC(C)O (configuration not stated) |  |  | inactive | inactive |
| O[C@@H](c1cc(C(F)(F)F)nc2c(C(F)(F)F)cccc12)[C@H]1CCCCN1 |  |  | inactive | inactive |
| COc1ccc(Nc2ccccc2)c(C)c1 |  |  | inactive | inactive |
| C=CCOC(=O)CCCCCC |  |  | inactive | inactive |
| O=C1N(c2ccccc2)c2ccccc2C1(Cc1ccncc1)Cc1ccncc1 |  |  | inactive | inactive |
| CC1(C)O[C@@H]2C[C@H]3[C@@H]4C[C@H](F)C5=CC(=O)C=C[C@]5(C)[C@H]4[C@@H](O)C[C@]3(C)[C@]2(C(=O)CO)O1 |  |  | inactive | inactive |
| CCn1cc(C(=O)O)c(=O)c2cc3c(cc21)OCO3 |  |  | inactive | inactive |
| O=C(O)c1snc(Cl)c1Cl |  |  | inactive | inactive |
| O=C(O)c1c(O)c(-c2ccccc2)nc2ccccc12 |  |  | inactive | inactive |
| CCCCCc1ccc(N)cc1 |  |  | inactive | inactive |
| C1CCN2C[C@@H]3C[C@@H](CN4CCCC[C@@H]34)[C@H]2C1 |  |  | inactive | inactive |
| C=CCCC(=O)/C=C/C1C(C)=CCCC1(C)C (configuration not stated) |  |  | inactive | inactive |
| CC(C)=CCC[C@](C)(O)[C@@H]1CC=C(C)CC1 |  |  | inactive | inactive |
| CCc1cccc(C)c1N(C(=O)CS(=O)(=O)O)C(C)COC (configuration not stated) |  |  | inactive | inactive |
| O=C(O)C1(C(=O)O)CCC1.[NH2-].[NH2-].[Pt+2] |  |  | inactive | inactive |
| CC(C)(c1cc(Br)c(OCC(Br)CBr)c(Br)c1)c1cc(Br)c(OCC(Br)CBr)c(Br)c1 (configuration not stated) |  |  | inactive | inactive |
| O=C1OC(=O)C2CC=CCC12 (configuration not stated) |  |  | inactive | inactive |
| COc1ccc(OC)c(N=Nc2c(O)ccc3ccccc23)c1 |  |  | inactive | inactive |
| CCOc1ccccc1OCCN[C@H](C)Cc1ccc(OC)c(S(N)(=O)=O)c1 |  |  | inactive | inactive |

| Compound | viability change, negative = cytotoxic [1] | activity change, negative = cytotoxicity [2] | Potency [1] | Potency [2] |
| --- | --- | --- | --- | --- |
| CCCCN(C)C |  |  | inactive | inactive |
| Cc1c(Cl)cccc1Nc1ccccc1C(=O)O |  |  | inactive | inactive |
| CC(C)C(=O)OCc1ccccc1 |  |  | inactive | inactive |
| Nc1cccc(O)c1 |  |  | inactive | inactive |
| O=S(=O)(c1ccccc1)c1ccc(Cl)cc1 |  |  | inactive | inactive |
| CC(C)=CCCC(C)CC=O (configuration not stated) |  |  | inactive | inactive |
| CC(=O)O[C@@]12CO[C@@H]1C[C@H](O)[C@@]1(C)C(=O)[C@H](O)C3=C(C)[C@@H](OC(=O)[C@H](O)[C@@H](NC(=O)OC(C)(C)C)c4ccccc4)C[C@@](O)([C@@H](OC(=O)c4ccccc4)[C@H]21)C3(C)C |  |  | inactive | inactive |
| O=C(CS(=O)Cc1ccco1)NC/C=C\COc1cc(CN2CCCCC2)ccn1 (configuration not stated) |  |  | inactive | inactive |
| N#Cc1ccccc1 |  |  | inactive | inactive |
| CC(C)(O)c1ccc(C(C)(C)O)cc1 |  |  | inactive | inactive |
| Cc1ccccc1CCO |  |  | inactive | inactive |
| CC1=CCC(O)(C(C)C)CC1 (configuration not stated) |  |  | inactive | inactive |
| CO/N=C(/C(=O)N[C@@H]1C(=O)N2C(C(=O)[O-])=C(C[n+]3ccn4ncccc43)CS[C@H]12)c1nsc(N)n1 |  |  | inactive | inactive |
| CC(=O)CC(=O)N(C)C |  |  | inactive | inactive |
| Nc1nc(N)nc(-c2cc(Cl)ccc2Cl)n1 |  |  | inactive | inactive |
| O=C(OC[C@H]1O[C@@H](OC(=O)c2cc(O)c(O)c(OC(=O)c3cc(O)c(O)c(O)c3)c2)[C@H](OC(=O)c2cc(O)c(O)c(OC(=O)c3cc(O)c(O)c(O)c3)c2)[C@@H](OC(=O)c2cc(O)c(O)c(OC(=O)c3cc(O)c(O)c(O)c3)c2)[C@@H]1OC(=O)c1cc(O)c(O)c(OC(=O)c2cc(O)c(O)c(O)c2)c1)c1cc(O)c(O)c(OC(=O)c2cc(O)c(O)c(O)c2)c1 | -4.21% [at 18.9 µM] | -4.58% [at 18.9 µM] |  |  |
| CC(C)(C)c1ccc(C(O)CCCN2CCC(C(O)(c3ccccc3)c3ccccc3)CC2)cc1 (configuration not stated) |  |  | inactive | inactive |
| ClC(c1ccccc1)(c1ccccc1)c1ccccc1 |  |  | inactive | inactive |
| NC(=O)c1ccccc1O |  |  | inactive | inactive |
| C1CCCC1 |  |  | inactive | inactive |
| O=C(O)c1cc(N=Nc2ccc(S(=O)(=O)Nc3ccccn3)cc2)ccc1O |  |  | inactive | inactive |
| OC[C@@H](O)[C@H](O)[C@H](O)[C@@H](O)CO |  |  | inactive | inactive |
| CNC(=O)CN(CCN(CCN(CC(=O)[O-])CC(=O)NC)CC(=O)[O-])CC(=O)[O-].O.[Gd+3] |  |  | inactive | inactive |
